Measured values reported in PubChem BioAssay (Tox21).
Several values for one entry are separate records, joined by “and”; a condition that tells them apart may be missing. Identical values can stand only once. Inconclusive results are not listed. Activity calls are given as the source filed them. Unless noted, calls come from the whole dose curve; as a rule, active = well fitted curve in the direction sought with a large enough effect in the repeat runs; inconclusive = weak or mixed curves; inactive = no such curve, though single readings can be large; an effect the other way counts as inactive or inconclusive.

Key:
[1] = qHTS assay to identify small molecule agonists of the RXR signaling pathway - cell viability counter screen (AID 1159529); settings: RXR-alpha-bla HEK293T viability, CellTiter-Glo, 16 h; series mostly up to 76.8 µM; note: nearly all actives have a fitted effect of over 50% in size; note: potency is the fitted concentration of half-maximal effect
Procedure, shortened: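 RXR-alpha-UAS-bla HEK 293T cells in medium with 2% charcoal-stripped FBS were preincubated 5 hr, then exposed to compounds for 16 hr at 37 C. Viability was read as CellTiter-Glo luminescence after 30 min at room temperature.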

[2] = qHTS assay to identify small molecule antagonists of the retinoid acid receptor (RAR) signaling pathway - cell viability counter screen (AID 1159551); settings: C3RL4 cells viability, ATP luminescence (CellTiter-Glo), 6 h; series mostly up to 92.4 µM; note: nearly all actives have a fitted effect of over 35% in size; note: potency is the fitted concentration of half-maximal effect
Procedure, shortened: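 Cells (C3RL4) are plated, incubated overnight, dosed with compound in DMSO, then given retinol at 1 uM final. After 6 h at 37 C, CellTiter-Glo is added and luminescence read following 30 min at room temperature.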

[3] = qHTS assay to identify small molecule agonists of the retinoic acid receptor (RAR) signaling pathway (AID 1159553); settings: C3RL4 RARE luciferase reporter, agonist, 6 h; series mostly up to 73.3 µM
Procedure, shortened: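 Seed C3RL4 reporter cells at 1,000 per well and incubate overnight at 37 C. Add compounds in DMSO, incubate 6 hr. Add luciferase reagent, wait 30 min at room temperature, read luminescence.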

[4] = qHTS assay to identify small molecule antagonists of the estrogen related receptor (ERR) signaling pathway from Tox21 library - cell viability counter screen (AID 1224834); settings: ERR reporter cells viability, CellTiter-Fluor, 17.5 h; series mostly up to 92.4 µM; note: nearly all actives have a fitted effect of over 30% in size; note: potency is the fitted concentration of half-maximal effect
Procedure, shortened: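 ERR cells, 2,000/well; 6 h settle at 37 C/5% CO2; pin-tool compound transfer in DMSO; 17.5 h at 37 C; CellTiter-Fluor, 30 min; fluorescence intensity.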

[5] = biological target: Luciferin 4-monooxygenase (Photinus pyralis) (UniProt P08659); test: qHTS assay to identify small molecule inhibitors of firefly luciferase (AID 1224835); note: nearly all actives have a fitted effect of over 25% in size; note: potency is the fitted concentration of half-maximal effect; settings: purified P. pyralis luciferase, luminescence inhibition; series mostly up to 115 µM
Procedure, shortened: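 Quantitative HTS format; KM concentrations of both substrates. Purified P. pyralis FLuc activity quantified from luminescence images.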

[6] = qHTS assay to identify small molecule agonists of the constitutive androstane receptor (CAR) signaling pathway - cell viability counter screen (AID 1224836); settings: HepG2-CYP2B6-hCAR viability, CellTiter-Fluor, 23 h, PK11195 added to every well; series mostly up to 92.4 µM; note: nearly all actives have a fitted effect of over 45% in size; note: potency is the fitted concentration of half-maximal effect
Procedure, shortened: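 HepG2 cells stably carrying hCAR and a CYP2B6-2.2kb reporter were plated 4 h, then given compounds at 15 concentrations plus PK11195 (final 0.75 uM). After 23 h at 37 C, viability was read by CellTiter-Fluor fluorescence.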

[7] = qHTS assay to identify small molecule antagonists of the constitutive androstane receptor (CAR) signaling pathway - cell viability counter screen (AID 1224837); settings: HepG2-CYP2B6-hCAR viability, CellTiter-Fluor, 23 h, co-treated with 50 nM CITCO; series mostly up to 92.4 µM; note: nearly all actives have a fitted effect of over 45% in size; note: potency is the fitted concentration of half-maximal effect
Procedure, shortened: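 Viability was measured with CellTiter-Fluor in a HepG2 line carrying stably transfected hCAR and a CYP2B6-2.2kb construct. Cells were exposed for 23 hr at 37 C to 15 compound concentrations with 50 nM CITCO as agonist.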

[8] = qHTS assay to identify small molecule antagonists of the estrogen related receptor signaling pathway with the pleiotropic PPARgamma coactivator (PGC) from Tox21 10K library - cell viability counter screen (AID 1224840; active = well fitted cell-killing curve with a large enough effect in the repeat runs, not every such curve was filed as active; note: nearly all actives have a fitted effect of over 40% in size; note: potency is the fitted concentration of half-maximal effect); settings: PGC/ERR reporter cells viability, CellTiter-Fluor, 17.5 h; series mostly up to 92.4 µM
Procedure, shortened: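 Multiplexed viability counter screen in the PGC/ERR cell line: cells treated with DMSO-dissolved compounds for 17.5 hours at 37 C, then viability measured as CellTiter-Fluor fluorescence.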

[9] = biological target: Thyrotropin receptor (Homo sapiens) (UniProt P16473); test: qHTS assay to identify small molecule agonists of the thyroid stimulating hormone receptor (TSHR) signaling pathway (AID 1224843; calls by dose curve; note: nearly all actives have a fitted effect of over 45% in size; note: potency is the fitted concentration of half-maximal effect); settings: TSHR-HEK293 cells, cAMP HTRF, agonist mode, 30 min; series mostly up to 92.4 µM
Procedure, shortened: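 Using 15 concentrations per compound in triplicate, cAMP production was monitored in TSHR-HEK293 cells after 30 min compound incubation at RT; HTRF reagents followed, with fluorescence intensity recorded after 1 h.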

[10] = biological target: Nuclear receptor subfamily 1 group I member 3 (Homo sapiens) (UniProt Q14994); test: qHTS assay to identify small molecule antagonists of the constitutive androstane receptor (CAR) signaling pathway (AID 1224838); settings: HepG2-CYP2B6-hCAR luciferase, CITCO-stimulated, 24 h; series mostly up to 92.4 µM; note: nearly all actives have a fitted effect of over 40% in size; note: potency is the fitted concentration of half-maximal effect
Procedure, shortened: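 Antagonist mode used CITCO at a final 50 nM to activate CAR in human hepatoma HepG2 cells carrying stable hCAR and a 2.2 kb CYP2B6 promoter-luciferase construct. Compounds were tested at 15 concentrations over 24 h, with luminescence as the end point.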

[11] = biological target: Nuclear receptor subfamily 1 group I member 3 (Homo sapiens) (UniProt Q14994); test: qHTS assay to identify small molecule agonists of the constitutive androstane receptor (CAR) signaling pathway (AID 1224839); settings: HepG2 hCAR CYP2B6-luciferase, agonist mode, 24 h; series mostly up to 92.4 µM; note: nearly all actives have a fitted effect of over 15% in size
Procedure, shortened: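 HepG2 cells stably expressing hCAR and a CYP2B6-2.2kb luciferase reporter were treated with compounds at 15 concentrations plus 0.75 uM PK11195 (final) for 24 h at 37 C; luminescence was read after ONE-Glo addition.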

[12] = qHTS assay to identify small molecule antagonists of the estrogen related receptor signaling pathway with the pleiotropic PPARgamma coactivator (PGC) from Tox21 10K library (AID 1224841; call rule not given here; note: actives are mostly falling curves and most rising ones were filed inactive; nearly all actives have a fitted effect of over 50% in size; note: potency is the fitted concentration of half-maximal effect); settings: PGC/ERR reporter cell line, ONE-Glo luciferase, 18 h; series mostly up to 92.4 µM
Procedure, shortened: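 Steps: plate 2,000 PGC/ERR cells per well; incubate 6 h at 37 C with 5% CO2; transfer compounds from DMSO stocks by pin tool; incubate 18 h at 37 C; add One-Glo; measure luminescence 30 min later.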

[13] = qHTS assay to identify small molecule agonists of the estrogen related receptor signaling pathway with the pleiotropic PPARgamma coactivator (PGC) from Tox21 10K library (AID 1224842); settings: PGC/ERR reporter cell line, luciferase ONE-Glo, 18 h; series mostly up to 92.4 µM; note: nearly all actives have a fitted effect of over 15% in size
Procedure, shortened: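 PGC/ERR reporter cells (NTP line) were seeded 2,000 per well, rested 6 h at 37 C/5% CO2, then pin-dosed with compounds in DMSO for 18 h at 37 C; luciferase read by One-Glo luminescence after 30 min at room temperature.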

[14] = qHTS assay to identify small molecule antagonists of the estrogen related receptor (ERR) signaling pathway - cell viability counter screen (AID 1224818); settings: ERR reporter cell line viability counter screen; series mostly up to 46.1 µM
Procedure, shortened: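 ERR cells, 2,000/well; 6 h settle at 37 C/5% CO2; compound pin transfer (DMSO); 17.5 h at 37 C; CellTiter-Fluor, 30 min, fluorescence read.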

[15] = qHTS assay to identify small molecule antagonists of the estrogen related receptor (ERR) signaling pathway (AID 1224819;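 note: luminescence from an ERR-driven luciferase reporter measured with One-Glo reagent; nearly all actives have a fitted effect of over 50% in size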); settings: ERR reporter cell line, luciferase inhibition; series mostly up to 46.1 µM
Procedure, shortened: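 qHTS in ERR cells, 2,000/well, 1536 format. Cpd (DMSO) added after 6 h settle, 18 h 37 C. One-Glo luminescence, 30 min RT.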

[16] = qHTS assay to identify small molecule agonists of the estrogen related receptor (ERR) signaling pathway (AID 1224820); settings: ERR reporter cell line, luciferase agonist mode; series mostly up to 46.1 µM
Procedure, shortened: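 Following a 6 h settling period, 2,000 ERR cells per well receive DMSO-dissolved compounds by pin tool and incubate 18 h at 37 C; agonist activity is scored from One-Glo luminescence read 30 min post-addition.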

[17] = system: estrogen-related receptor alpha (ERRalpha) with PGC-1alpha coactivator, human; test: qHTS assay to identify small molecule antagonists of the estrogen related receptor signaling pathway with the pleiotropic PPARgamma coactivator (PGC) (AID 1224821; calls by dose curve;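 note: lower luminescence signal means antagonism of PGC/ERR signalling; nearly all actives have a fitted effect of over 50% in size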); settings: ERR/PGC reporter cell line, luciferase, antagonist mode; series mostly up to 46.1 µM
Procedure, shortened: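 Screening used NTP's PGC/ERR cells, dosed via pin tool with compound in DMSO alongside positive and negative controls. After 18 h at 37 C, One-Glo reagent sat 30 min at room temperature before luminescence detection.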

[18] = qHTS assay to identify small molecule antagonists of the estrogen related receptor signaling pathway with the pleiotropic PPARgamma coactivator (PGC) cell viability counter screen (AID 1224822;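 note: viability read after 17.5 h compound exposure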); settings: ERR/PGC reporter cell line viability counter screen; series mostly up to 46.1 µM
Procedure, shortened: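 Multiplexed viability counter screen run in PGC/ERR cells treated with compounds for 17.5 h at 37 C; live-cell protease signal measured by CellTiter-Fluor fluorescence.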

[19] = qHTS assay to identify small molecule agonists of the estrogen related receptor signaling pathway with the pleiotropic PPARgamma coactivator (PGC) (AID 1224823); settings: ERR/PGC reporter cell line, luciferase agonist mode; series mostly up to 46.1 µM
Procedure, shortened: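 In this quantitative high-throughput screen, an 18 h, 37 C treatment of PGC/ERR cells with compounds in DMSO preceded a One-Glo luminescence read taken after 30 min at room temperature.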

[20] = qHTS assay to identify small molecule antagonists of the retinoic acid receptor (RAR) signaling pathway (AID 1159552); settings: C3RL4 RARE luciferase reporter, retinol-stimulated, 6 h; series mostly up to 92.4 µM
Procedure, shortened: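 RARE-luc C3RL4 cells; cpds + 1 uM (final) retinol, 6 hr, 37 C/5% CO2; luciferase reagent, 30 min RT, luminescence readout. Inhibitors of retinol-driven signal scored.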

Measured: Potency

Chain of Luciferin 4-monooxygenase (Photinus pyralis) (P08659 whole entry, looked up): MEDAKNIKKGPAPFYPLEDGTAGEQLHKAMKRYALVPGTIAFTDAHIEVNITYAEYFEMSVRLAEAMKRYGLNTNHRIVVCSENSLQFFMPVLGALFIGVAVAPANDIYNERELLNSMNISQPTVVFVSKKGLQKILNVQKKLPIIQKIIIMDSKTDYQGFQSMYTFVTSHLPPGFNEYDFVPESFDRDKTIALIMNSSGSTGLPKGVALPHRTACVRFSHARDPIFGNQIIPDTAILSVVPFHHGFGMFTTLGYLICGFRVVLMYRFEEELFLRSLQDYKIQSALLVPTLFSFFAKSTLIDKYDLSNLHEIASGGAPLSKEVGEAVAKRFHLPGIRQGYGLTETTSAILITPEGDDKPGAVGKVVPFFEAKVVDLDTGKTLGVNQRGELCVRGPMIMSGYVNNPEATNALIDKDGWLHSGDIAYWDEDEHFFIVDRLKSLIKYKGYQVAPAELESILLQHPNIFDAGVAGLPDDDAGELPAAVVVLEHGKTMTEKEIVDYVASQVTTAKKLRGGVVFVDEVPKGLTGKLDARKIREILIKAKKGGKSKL
Chain of Thyrotropin receptor (Homo sapiens) (P16473 whole entry, looked up): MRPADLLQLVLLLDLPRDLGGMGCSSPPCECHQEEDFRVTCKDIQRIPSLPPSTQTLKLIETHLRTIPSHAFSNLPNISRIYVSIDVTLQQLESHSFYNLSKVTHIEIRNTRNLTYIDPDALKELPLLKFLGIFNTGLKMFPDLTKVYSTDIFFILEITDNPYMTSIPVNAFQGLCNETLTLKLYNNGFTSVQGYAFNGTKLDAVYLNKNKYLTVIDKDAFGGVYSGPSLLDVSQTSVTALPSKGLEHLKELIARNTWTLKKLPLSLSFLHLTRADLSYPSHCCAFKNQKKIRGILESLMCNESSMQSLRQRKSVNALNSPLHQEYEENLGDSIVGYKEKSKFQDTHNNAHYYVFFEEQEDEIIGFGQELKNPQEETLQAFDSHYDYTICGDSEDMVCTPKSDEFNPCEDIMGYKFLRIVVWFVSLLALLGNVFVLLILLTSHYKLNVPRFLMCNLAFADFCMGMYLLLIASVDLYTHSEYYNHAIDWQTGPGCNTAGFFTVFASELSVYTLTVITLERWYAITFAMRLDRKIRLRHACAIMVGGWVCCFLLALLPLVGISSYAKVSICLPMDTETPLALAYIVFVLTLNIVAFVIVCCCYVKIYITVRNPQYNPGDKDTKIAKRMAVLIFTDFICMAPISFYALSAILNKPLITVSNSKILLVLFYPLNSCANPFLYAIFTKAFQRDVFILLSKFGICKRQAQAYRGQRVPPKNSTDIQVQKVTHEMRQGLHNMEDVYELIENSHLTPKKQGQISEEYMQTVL
Chain of Nuclear receptor subfamily 1 group I member 3 (Homo sapiens) (Q14994 whole entry, looked up): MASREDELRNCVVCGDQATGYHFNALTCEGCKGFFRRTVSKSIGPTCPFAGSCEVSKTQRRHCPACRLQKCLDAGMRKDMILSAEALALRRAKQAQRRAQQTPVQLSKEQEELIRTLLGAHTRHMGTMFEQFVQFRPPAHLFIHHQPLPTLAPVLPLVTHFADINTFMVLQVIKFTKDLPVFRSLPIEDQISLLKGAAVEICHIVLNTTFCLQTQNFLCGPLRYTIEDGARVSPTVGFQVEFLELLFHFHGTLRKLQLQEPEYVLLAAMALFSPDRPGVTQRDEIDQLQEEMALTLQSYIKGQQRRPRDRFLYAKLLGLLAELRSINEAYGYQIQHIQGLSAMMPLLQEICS

O=[N+]([O-])c1ccccc1Nc1ccccc1
inactive: [1] | [2] | [3] | [4] | [5] | [6] | [7] | [8] | [9]

CCC(N)(CO)CO
not listed: [9] | [14] | [15] | [16] | [17] | [18] | [19] | [20]
inactive: all other assays above

CS(=O)(=O)CCNCc1ccc(-c2ccc3ncnc(Nc4ccc(OCc5cccc(F)c5)c(Cl)c4)c3c2)o1
inactive: [2] | [3] | [5] | [10] | [11] | [13] | [9]
active: [1] 16.9 µM | [4] 6.68 µM | [8] 33.5 µM

Clc1ccc2nsnc2c1NC1=NCCN1
not listed: [20]
inactive: all other assays above

CNc1ccc(O)cc1
inactive: [13]
active: [1] 34.6 µM | [2] 27.3 µM | [20] 27.3 µM | [4] 43.2 µM | [5] 39.8 µM | [8] 48.5 µM

O=S1(=O)CC(Cl)(Cl)C(Cl)(Cl)C1
inactive: [5] | [13]
active: [1] 4.36 µM | [2] 15.4 µM | [4] 15.4 µM | [6] 12.2 µM | [7] 8.63 µM | [12] 13.7 µM | [9] 4.86 µM

O=[N+]([O-])c1cc(Cl)c(Cl)c(Cl)c1Cl
inactive: [1] | [2] | [3] | [5] | [6] | [7] | [10] | [11] | [13] | [9]

CCCCC(CC)COP(=O)(O)OCC(CC)CCCC (configuration not stated)
active: [4] 48.6 µM | [12] 27.4 µM and 21.7 µM
inactive: [1] | [2] | [3] | [6] | [7] | [10] | [11] | [8] | [13]

CCCCCCCC(=O)[O-].CCCCCCCC(=O)[O-].[Zn+2]
inactive: [1] | [2] | [4] | [6] | [7] | [10] | [11]
active: [5] 34.7 µM

CCCCCCCCCCCC[N+](C)(C)CCCCCCCCCCCC
inactive: [11] | [13]
active: [1] 15.5 µM | [2] 43.3 µM | [4] 27.3 µM | [5] 79.6 µM | [6] 27.3 µM | [7] 24.3 µM | [10] 27.3 µM | [9] 24.3 µM

CC1(C)CCC(C)(C)c2cc(C(=O)Nc3ccc(C(=O)O)cc3)ccc21
active: [5] 79.6 µM
not listed: [3] | [14] | [15] | [16] | [17] | [18] | [19] | [20]
inactive: all other assays above

C=CC(=O)OCC(CO)(COC(=O)C=C)COC(=O)C=C
active: [1] 13.9 µM and 12.3 µM | [2] 61.3 µM | [4] 6.88 µM and 13.7 µM | [6] 13.7 µM and 54.5 µM | [7] 9.72 µM and 24.3 µM | [12] 13.7 µM and 24.3 µM | [9] 6.13 µM and 9.69 µM
inactive: [5] | [13]

C[C@]12CCC(=O)C=C1CC[C@@H]1[C@@H]2[C@@H](O)C[C@@]2(C)[C@H]1CC[C@]2(O)C(=O)COC(=O)CCC(=O)O
inactive: [1] | [2] | [4] | [5] | [6] | [7] | [8] | [9]

Fc1ccc([C@@H]2CCNC[C@H]2COc2ccc3c(c2)OCO3)cc1
inactive: [1] | [2] | [3] | [5] | [6] | [7] | [11] | [8]

CCOC(=O)O[C@H](C)OC(=O)c1ccc2c(c1)cc(C(=O)NC1CCN(C(C)C)CC1)n2Cc1cc(-c2ccc(Cl)s2)on1
active: [1] 6.46 µM | [2] 28.6 µM | [4] 28.6 µM | [7] 64.1 µM | [10] 64.1 µM | [8] 22.7 µM
inactive: [5] | [11]

CC(=O)OCC(C)OC(C)=O (configuration not stated)
inactive: [1] | [2] | [4] | [5] | [6] | [7] | [8] | [9]

NNC(=O)c1cccc(C(=O)NN)c1
inactive: [1] | [2] | [4] | [5] | [6] | [7] | [10] | [11] | [8]
